High-throughput results: PubChem BioAssay, several laboratories
Rows were chosen to be rich in hits. Some 4.2% of all compounds tested hit in one or more screens of this group.
hgDAF12 agonist: H. glycines DAF-12 receptor agonists, primary screen, cell-based, luminescence, HEK293, GAL4 fusion, UAS-luciferase; HEK293 GAL4-hgDAF12 UAS-luciferase reporter, agonist luminescence; normalized to butyrate control; activation, % at 6.8 µM; 370,000 compounds, 1.8% hits;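 active means activation above a cutoff set at the mean of all screened compounds plus 3 SD, cut at about 10% in these data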;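 further: 0% = DMSO wells and 100% = sodium butyrate wells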
Wnt act: Wnt/beta-catenin pathway activators, primary screen, cell-based, plate reader, single point | Wnt/beta-catenin reporter cell assay, activator | activation, % at 9.35 µM | 300,000 compounds, 1.2% hits; in the data active means activation above about 30%, passing the limit was not always enough; inconclusive means no clear call, values can overlap the other calls;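 further: 0% = neutral control wells and 100% = positive control wells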
hcDAF-12 act: H. contortus DAF-12 nuclear receptor activators, primary screen, cell-based, luminescence, HEK293, lit1-tk-luc reporter; HEK293 hcDAF-12 lit1-tk-luc reporter; 0% DMSO, 100% Δ7-dafachronic acid; activation, % at 6.8 µM; 370,000 compounds, 1.4% hits; AID 652067, 2013;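 active means activation above the mean of all tested compounds plus 3 SD, cut at about 5.5% in these data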;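 further: 100% = response to 3 µM Δ7-dafachronic acid high control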
DAX1 inh: DAX1 (NR0B1) inhibitors on StAR promoter, primary screen, cell-based, luminescence, SF-1 (NR5A1), full-length DAX-1; HEK293T StAR-luciferase reporter, SF-1/DAX-1 repression relief; inhibition, % at 6.8 µM; 370,000 compounds, 1.1% hits; AID 652010, 2013;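 active means inhibition above the mean over all tested compounds plus 3 SD, cut at about 3.6% in these data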;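 further: 0% = DAX-1 cells with DMSO and 100% = cells lacking DAX-1 with DMSO; higher inhibition means more luminescence from relief of DAX-1 repression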
ssDAF-12 act: S. stercoralis DAF-12 nuclear receptor activators, primary screen, cell-based, luminescence, HEK293, GRIP1 co-expression, lit1-tk-luc; Nuclear hormone receptor DAF-12 (Strongyloides stercoralis); HEK293 ssDAF-12/GRIP1 lit1-tk-luc reporter; % of 3 µM dafachronic acid response; 370,000 compounds, 1% hits; activation, % at 6.8 µM;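 active means activation above the mean over all tested compounds plus 3 SD, cut at about 0.9% in these data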;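 further: 0% = DMSO-only wells and 100% = 3 µM delta7-dafachronic acid wells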
esBAF inh: Bmi1 luciferase reporter increase in mESCs, primary screen, esBAF inhibitor project, mouse ES cells, Bmi1 luciferase knock-in, single point; 24 h; 100% = twice the neutral-well signal; reporter increase, % at 12.5 µM; 350,000 compounds, 2% hits; AID 602393, 2012; in the data active means activation above about 40%; inconclusive means no clear call, values can overlap the other calls;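 further: 0% = median of the plate's neutral control wells and 100% = double that signal; a rise in the Bmi1 reporter signal indicates esBAF inhibition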
Starred values were filed as active, the others as inactive; ? = inconclusive; . = not tested or not shown.

SMILES | hgDAF12 agonist | Wnt act | hcDAF-12 act | DAX1 inh | ssDAF-12 act | esBAF inh
CC(Oc1ccccc1)C(=O)OCC(=O)Nc1sccc1C(N)=O (stereo unspecified) | -1 | -3 | 1 | -1 | 0 | 2
c1ccc(CNc2nc(-c3cccnc3)cs2)cc1 | 11* | -1 | 0 | 0 | -1 | .
C=CCN(CC=C)C(=S)NC(=O)/C=C/c1ccc(OC)cc1 | 0 | -2 | 0 | 0 | 1.4* | -1
CC1(C)CC(=O)C(N=Nc2ccc(F)cc2)=C(O)C1 | 4 | 44* | -2 | -1 | -1 | .
COCC(=O)Nc1ccc2c(c1)[C@H]1C[C@@H](CC(=O)NCc3ccncc3)O[C@@H](CO)[C@H]1O2 | . | . | . | . | . | 6
O=C(COC(=O)/C=C/c1ccc(C(F)(F)F)cc1)NCCC1=CCCCC1 | -1 | -1 | 0 | 0 | -1 | 0
Cc1cc(C(=O)Nc2cccc3c2O[C@@H](CN(C)Cc2ccc(Oc4ccccc4)cc2)[C@H](C)CN([C@@H](C)CO)C3=O)n(C)n1 | . | . | . | . | . | -8
CCc1cc2cc(C(=O)Nc3ccc(F)cc3)sc2s1 | 2 | 49* | -1 | 1 | -1 | 32
N#C/C(=C\Nc1ccc2c(c1)OCCO2)c1nc2ccccc2[nH]1 | -2 | . | -3 | -2 | -2 | 44*
O=C(Nc1sc2c(c1C(=O)O)CCCC2)c1cccc(Cl)c1 | -1 | 26 | 2 | 2 | -1 | 73*
Cc1noc(C)c1S(=O)(=O)Nc1cccc2c1O[C@@H](CN(C)Cc1ccc3c(c1)OCO3)[C@@H](C)CN([C@@H](C)CO)C2=O | . | . | . | . | . | -4
CCCc1cc(C(=O)Nc2cc(C)nn2-c2ccccc2)no1 | 0 | 3 | 0 | 1 | 0 | -7
CCC(=O)Nc1cccc(-c2nc3ccccc3c(=O)o2)c1 | -1 | . | -2 | 0 | -1 | -12
CC(C)(C)c1ccc(C(=O)NC(=S)N2CCCC2)cc1 | 3 | 4 | 4 | 1 | 1.8* | -4
O=C(Nc1nnc(Cc2ccccc2)s1)c1cccs1 | 3 | . | 2 | 1 | -1 | 44*
COc1ccccc1CNc1nc2cc(-c3ccccc3C)sc2c(=O)n1C | -1 | -3 | -2 | -1 | -2 | 10
O=C(Nc1ccc(Br)cc1)c1ccc2c(c1)OCO2 | 13* | 29 | 6.5* | 3 | 0 | 12
COc1cnc(-c2ccccn2)[nH]c1=O | -1 | -5 | -1 | 1 | -1 | .
COc1ccc2oc(C(=O)N3CCN(S(=O)(=O)c4c(C)c(C)cc(C)c4C)CC3)c(C)c2c1 | -3 | -3 | 0 | -1 | -1 | 51*
O=C(CCN1CCCCC1)NCC[C@@H]1CC[C@H](NC(=O)Cc2cccnc2)[C@@H](CO)O1 | . | . | . | . | . | 0
CCOC(=O)N1CCC(Nc2nc3ccccc3nc2NS(=O)(=O)c2ccc(Cl)cc2)CC1 | 9 | 15 | 8.2* | 2 | 0 | .
COc1ccc(C(=O)c2[nH]c(N)c(C(=O)NCCc3c[nH]c4ccccc34)c2-c2ccc(Cl)cc2)cc1 | 0 | 0 | 3 | 2 | 1.9* | .
CC1CCN(C(=O)CN2C(=O)NC3(CCCCCC3)C2=O)CC1 | -2 | 5 | -1 | 0 | 0 | 12
CO[C@H]1CN(C)C(=O)c2cc(NC(=O)c3ccccc3)ccc2OC[C@@H](C)N(C(=O)CN(C)C)C[C@H]1C | . | . | . | . | . | 0
CCc1ccc(N(C(=O)c2ccco2)C(C(=O)NC2CCCC2)c2ccncc2)cc1 (stereo unspecified) | 4 | 8 | -1 | 0 | 0 | 42*
CCOC(=O)C(CNc1ccc(OCc2ccccc2)cc1)NC(=O)c1ccccc1 (stereo unspecified) | 9 | 44* | 3 | 1 | -1 | .
CC1CCN(c2ccc(NC(=O)c3cccnc3)cc2)CC1 | 5 | 37* | 1 | 1 | -1 | 32
